Assay outcomes deposited in PubChem by National Center for Advancing Translational Sciences (NCATS).
ATXN2 expr inh = ATXN2 expression inhibition. HEK-293 ATXN2-luciferase reporter, luminescence, 24 h. Potency, µM (titrated, usually from 57 µM), usual class: inhibitors. 360,000 tested, 0.72% active. AID 1745845; further: nearly all actives have a fitted effect of over 55% in size
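qHTS (up to 57 uM final) was run with 24 h compound exposure of reporter cells at 37 °C. Each well was multiplexed: SteadyGlo luminescence measured ATXN2-luciferase expression after a fluorogenic Gly-Phe-AFC viability readout (25 uM final).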
ATXN viability = reduces viability in counter-screen for ATXN expression inhibitors | S2 cells (HEK-293 line with an ATXN2-luciferase reporter) viability, CellTiter-Fluor protease fluorescence, 24 h | Potency, µM (titrated, usually from 56.7 µM), hits mostly cytotoxic | 400,000 tested, 0.49% active | AID 651635; further: nearly all actives have a fitted effect of over 40% in size
HT1080NT lethal = kills 2HG-producing HT-1080-NT fibrosarcoma cells; HT-1080-NT fibrosarcoma viability, CellTiter-Glo ATP luminescence, 48 h; 360,000 tested, 1.6% active; AID 686970; Potency, µM (top dose mostly 46.1 µM), hits mostly cytotoxic;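 further: NT is the 2HG producing partner of a matched IDH1 knockdown line; nearly all actives have a fitted effect of over 55% in size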
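Viability of the 2HG-overproducing fibrosarcoma line after 48 hours of compound exposure at 37 degrees C was determined by luminescence with CellTiter-Glo, and concentration-effect curves were then fitted and categorized.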
KB-3-1 cytotox = KB-3-1 parental cell cytotoxicity | KB-3-1 viability, CellTiter-Glo ATP luminescence, 72 h | Potency, µM (titrated, usually from 46.1 µM), most hits filed as cytotoxic | 400,000 tested, 1.4% active | AID 1347075; further: nearly all actives have a fitted effect of over 60% in size
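Cells are dispensed, compounds pinned in, plates held at 37 °C for 72 h, then CellTiter-Glo is added and luminescence read after 10 minutes. Cell line: parental KB-3-1 in phenol-red-free DMEM, 10% FBS.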
HT1080 IDH1KD tx = kills HT-1080 cells with IDH1 knockdown. HT-1080 IDH1 knockdown viability, ATP luminescence, 48 h. Potency, µM (top dose mostly 46.1 µM), actives largely listed as cytotoxic. AID 686971. 360,000 tested, 2% active
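% activity derives from luminescence (CellTiter-Glo), normalised to DMSO and no-cell wells. HT-1080-IDH1KD cells, 750/well, had 48 h compound exposure at 37 °C.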
KB-V1 MDR tox = kills drug-selected multidrug resistant KB-V1 cells. 400,000 tested, 3.4% active. KB-V1 MDR cells viability, CellTiter-Glo, 72 h. AID 1347076. Potency, µM (doses to about 46.1 µM), hits mostly cytotoxic; further: nearly all actives have a fitted effect of over 60% in size
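qHTS viability screen in drug-selected KB-V1 MDR cells: 72 h compound treatment at 37 degrees C, ATP luminescence end point.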
Large screens that a line does not name were inactive. Only some compounds are listed: those with a hit (about 6.2% of all), similar ones and a draw of the others. The call rests on the fitted dose curve; in most records, active means well fitted curve in the direction sought with a large enough effect; inconclusive means small, poorly fitted or top-dose-only effect, or another doubt; inactive means no such curve, though single readings can be large; an effect the other way counts as inactive or inconclusive.

Cc1cccc(-c2nc3nc(C)cc(NC(C)c4ccccc4)n3n2)c1 (stereo not given)	ATXN viability inconclusive, KB-V1 MDR tox inconclusive (no result: HT1080NT lethal, HT1080 IDH1KD tx)
COC(=O)C1CCN(Cc2ccc3c(c2)CN(C(=O)c2cc(C4CC4)on2)CCO3)CC1	none (no result: ATXN2 expr inh, HT1080NT lethal, KB-3-1 cytotox, HT1080 IDH1KD tx, KB-V1 MDR tox)
Cc1ccc(O)c(CP(=O)(c2ccccc2)c2ccccc2)c1	KB-V1 MDR tox inconclusive
O=C1/C(=C/c2ccncc2)CCc2ccccc21	HT1080 IDH1KD tx inconclusive, KB-V1 MDR tox 15µM (no result: ATXN2 expr inh)
COc1cccc(OCC(=O)Nc2ccncc2)c1	KB-3-1 cytotox inconclusive
COc1cccc(NC(=O)COC(=O)c2c3c(nc4ccccc24)CCC(C)C3)c1 (stereo not given)	ATXN2 expr inh inconclusive, ATXN viability inconclusive, KB-3-1 cytotox inconclusive, HT1080 IDH1KD tx inconclusive, KB-V1 MDR tox 2.91µM
COC(=O)CN1C(=O)S/C(=C/c2cc(C)n(C)c2C)C1=O	KB-V1 MDR tox 16µM
Clc1ccc(-c2c[n+](Cc3ccc(Br)cc3)c3n2CCCCC3)cc1	HT1080NT lethal inconclusive, KB-3-1 cytotox inconclusive, HT1080 IDH1KD tx inconclusive
COc1ccc(-c2cc3c(=O)n(CC(=O)NCCCN4CCN(Cc5ccccc5)CC4)ncn3n2)cc1	none (no result: ATXN2 expr inh)
CCc1ccc2[nH]c(=O)c(CN(CCN(C)C)C(=O)Nc3ccccc3OC)cc2c1	HT1080NT lethal inconclusive, HT1080 IDH1KD tx inconclusive
Cc1cc2cc(CN(CC3CCCO3)C(=S)NCc3ccco3)c(=O)[nH]c2cc1C (stereo not given)	none
CCOC(=O)c1cc(OC)c2cccc(CN3CCCC(C)(C(=O)NCCOC)C3)c2c1 (stereo not given)	ATXN2 expr inh inconclusive, ATXN viability 20µM, HT1080 IDH1KD tx inconclusive
O=C(O)c1ccccc1/C=N/Nc1ccc(S(=O)(=O)N2CCCC2)cc1[N+](=O)[O-]	HT1080NT lethal 13µM, KB-3-1 cytotox inconclusive, HT1080 IDH1KD tx inconclusive, KB-V1 MDR tox inconclusive
CC(C)NC(=O)NC(=O)COC(=O)c1c2c(nc3ccccc13)CCC2	HT1080NT lethal inconclusive, HT1080 IDH1KD tx 25.9µM, KB-V1 MDR tox 20.6µM
Cc1cccc(C(=O)NC(=S)Nc2ccc(S(=O)(=O)N3CCN(C)CC3)cc2)c1	none
CCc1ccc2[nH]c(=O)c(CN(Cc3cccnc3)Cc3nnnn3Cc3ccccc3)cc2c1	none (no result: ATXN2 expr inh, ATXN viability, HT1080NT lethal, HT1080 IDH1KD tx)
Cc1cc(C)n2nc(C(=O)NCC3Cc4cccc(-c5ccc(S(C)(=O)=O)cc5)c4O3)cc2n1 (stereo not given)	none (no result: ATXN2 expr inh, HT1080NT lethal, KB-3-1 cytotox, HT1080 IDH1KD tx, KB-V1 MDR tox)
O=C(NC(=S)Nc1ccc(S(=O)(=O)N2CCCC2)cc1)c1cccs1	KB-V1 MDR tox 10.3µM
CCC(C)Sc1oc(-c2ccco2)nc1S(=O)(=O)c1ccc(Cl)cc1 (stereo not given)	none (no result: HT1080NT lethal, HT1080 IDH1KD tx)
COc1ccc(CCNC(=O)c2ccc(-n3c(C)cc4c3CCC(C)C4)cc2)cc1OC (stereo not given)	ATXN2 expr inh inconclusive, ATXN viability inconclusive (no result: HT1080NT lethal, HT1080 IDH1KD tx)
O=C(Nc1ccc(-c2nc3ccccc3o2)cc1)c1ccc(N2CCOCC2)c([N+](=O)[O-])c1	none
COc1cc(OC)cc(C(=O)N/N=C\c2ccoc2)c1	HT1080NT lethal 3.7µM, HT1080 IDH1KD tx 5.8µM
CCN(CC)c1nc(N)c2c(N)nc3c(c2c1C#N)CC(c1ccccc1)O3 (stereo not given)	HT1080 IDH1KD tx inconclusive, KB-V1 MDR tox 21µM
Fc1ccccc1-c1nnc2n1N=C(c1ccc(OC(F)F)c(OCC3CC3)c1)CS2	none (no result: HT1080NT lethal, HT1080 IDH1KD tx)
O=C(NNc1nc(-c2ccccc2)cs1)c1ccccc1	KB-3-1 cytotox inconclusive, KB-V1 MDR tox 16µM
COC(=O)c1cccc(NC(=O)Nc2ccc(Cl)c(Cl)c2)c1	ATXN2 expr inh inconclusive, HT1080NT lethal inconclusive, HT1080 IDH1KD tx inconclusive, KB-V1 MDR tox 15µM
CN(C)CCCN1C(=O)c2cccc3cccc(c23)C1=O	ATXN2 expr inh inconclusive, HT1080NT lethal inconclusive, KB-3-1 cytotox inconclusive, HT1080 IDH1KD tx inconclusive
CCOC(=O)N1CCN(c2ncnc3c2[nH]c2ccc(OC)cc23)CC1	ATXN2 expr inh inconclusive, KB-V1 MDR tox 14.6µM
CCC(C)(C)NC(=O)c1cc(C(=O)OC)cc([N+](=O)[O-])c1	none (no result: ATXN2 expr inh, ATXN viability)
CSc1ncccc1C(=O)N1CCOc2ccc(C(C)(O)CCn3cccn3)cc2C1 (stereo not given)	none (no result: ATXN2 expr inh, HT1080NT lethal, KB-3-1 cytotox, HT1080 IDH1KD tx, KB-V1 MDR tox)
Cc1nc(C)c(CC(=O)N2CCOc3ccc(CN4CCOCC4)cc3C2)s1	none (no result: ATXN2 expr inh, HT1080NT lethal, KB-3-1 cytotox, HT1080 IDH1KD tx, KB-V1 MDR tox)
COc1ccc(-c2ccc3ncnc(N(C)Cc4csc(C)n4)c3c2)cc1OC	KB-3-1 cytotox inconclusive (no result: ATXN2 expr inh, ATXN viability, HT1080NT lethal, HT1080 IDH1KD tx)
CN1CCN(/N=C/c2c3ccccc3c(Cl)c3ccccc23)CC1	HT1080NT lethal 23µM, HT1080 IDH1KD tx 21µM, KB-V1 MDR tox inconclusive
CC(C)C(=O)NC(=S)Nc1ccc(S(=O)(=O)N2CCCC2)cc1	KB-V1 MDR tox 14.6µM
